Vif-A3G inh = qHTS for Inhibitors of Vif-A3G Interactions: qHTS | DNA dC->dU-editing enzyme APOBEC-3G (Homo sapiens), Q9HC16 | HeLa A3G-eYFP + Vif (tagged APOBEC3G with the HIV-1 protein that degrades it), YFP fluorescence, overnight | Potency, µM (highest dose often 46.1 µM), usual class: inhibitors | 410,000 tested, 0.076% active | AID 602310, 2012; further: nearly all actives have a fitted effect of over 60% in size
Target sequence (Q9HC16 whole entry, looked up): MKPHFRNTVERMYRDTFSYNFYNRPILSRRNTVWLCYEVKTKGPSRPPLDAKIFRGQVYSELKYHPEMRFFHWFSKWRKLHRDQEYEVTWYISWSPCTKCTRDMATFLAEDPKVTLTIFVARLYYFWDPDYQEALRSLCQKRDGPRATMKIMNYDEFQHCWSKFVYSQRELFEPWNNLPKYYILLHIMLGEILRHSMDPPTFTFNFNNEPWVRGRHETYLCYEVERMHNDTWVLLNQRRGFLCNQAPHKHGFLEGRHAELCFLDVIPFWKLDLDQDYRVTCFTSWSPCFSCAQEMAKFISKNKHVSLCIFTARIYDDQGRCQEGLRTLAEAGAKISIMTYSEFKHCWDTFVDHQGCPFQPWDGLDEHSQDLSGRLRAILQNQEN
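Read-out is eYFP fluorescence (Ex 488/Em 500-530) from Vif-expressing HeLa A3G-eYFP cells; more signal means A3G escaped Vif-mediated degradation. Cells plated overnight, compound pinned in, incubated overnight at 37 deg C.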
Vif-A3F inh = qHTS for Inhibitors of Vif-A3F Interactions: qHTS; HeLa A3F-eYFP + Vif (tagged APOBEC3F with the HIV-1 protein that degrades it), YFP fluorescence increase; Potency, µM (titrated, usually from 46.1 µM); 390,000 tested, 0.2% active; AID 602313, 2012; further: nearly all actives have a fitted effect of over 65% in size
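Fluorescence increase (Ex 488/Em 500-530) after overnight compound treatment at 37 deg C flags inhibition of Vif-driven A3F-eYFP loss in stable HeLa A3F-eYFP/Vif cells seeded overnight beforehand.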
MCF10A rerep = A quantitative high throughput screen for small molecules that induce DNA re-replication in MCF 10a normal breast cells; MCF 10A DNA re-replication, Hoechst nuclear intensity, 48 h; Potency, µM (top dose mostly 46.1 µM), actives largely listed as activators; 350,000 tested, 2.9% active; AID 624296, 2012; further: nearly all actives have a fitted effect of over 50% in size
SW480 rereplic = A quantitative high throughput screen for small molecules that induce DNA re-replication in SW480 colon adenocarcinoma cells. 340,000 tested, 1.8% active. AID 624297, 2012. SW480 DNA re-replication, Hoechst DNA content imaging, 48 h. Potency, µM (top dose mostly 46.1 µM), actives largely listed as activators; further: nearly all actives have a fitted effect of over 55% in size
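Compounds, transferred as 23 nL by pin tool, were incubated with cells for 48 hr; DNA content per nucleus was then quantified by Hoechst staining and fluorescence plate imaging.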
IL-1B inflam inh = qHTS for Inhibitors of Inflammasome Signaling: IL-1-beta AlphaLISA Primary Screen. THP-1 LPS/ATP IL-1B secretion, AlphaLISA, 16 h; hits give low values. activity change, % at 57.5 µM. 360,000 tested, 4.7% active. AID 743279, 2014; in the data active means activity change below about -50%; inconclusive means mostly about -30% to -49%
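Secreted IL-1B measured by AlphaLISA bead assay after 16 h compound exposure of THP-1 cells; compounds (final up to 57.5 uM) added 1 h before LPS (250 ng/mL) and ATP (1.25 mM) stimulation; lower signal means less secretion.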
Giardia kill = Small Molecules that selectively kill Giardia lamblia: qHTS; AID 540267, 2011; activity change, % at 7.66 µM, hits read low; 340,000 tested, 0.15% active; Giardia lamblia trophozoite viability; in the data active means activity change below about -80%; inconclusive means between about -30% and that limit;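 further: parasites exposed to compound for two days anaerobically before the ATP read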
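Viability, read as ATP luminescence: trophozoites at 100 cells/well, compound added, 48 hrs anaerobic at 37 deg C, then 15-30 min room-temperature development before reading.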
Each line names hits and unclear results; the compound was inactive in the other large screens. Hits are enriched below; roughly 6.9% of the tested compounds scored in any of these assays. Unless noted, the call rests on the fitted dose curve; in most records, active means well fitted curve in the direction sought with a large enough effect; inconclusive means small, poorly fitted or top-dose-only effect, or another doubt; inactive means no such curve, though single readings can be large; an effect the other way counts as inactive or inconclusive.

COc1ccc(Nc2nc3ccc(C)cc3nc2-n2nc(C)cc2C)cc1Cl	none (no result: MCF10A rerep, SW480 rereplic, IL-1B inflam inh, Giardia kill)
O=C(Nc1ccc(N2CCN(C(=O)c3ccccc3)CC2)cc1)c1cccs1	IL-1B inflam inh -59
O=C(O)c1ccc(N/N=C/C=C/c2ccc([N+](=O)[O-])o2)cc1	Vif-A3G inh inconclusive, Vif-A3F inh inconclusive, Giardia kill inconclusive
c1ccc(Nc2nc(N3CCCCC3)nc(N3CCCCC3)n2)cc1	none
O=C(Cc1n[nH]c(=O)c2ccccc12)N/N=C/c1cc2c(cc1Cl)OCO2	MCF10A rerep 18.4µM, SW480 rereplic inconclusive
CCOC(=O)c1ccc(N2C(=O)C3C(C2=O)C(C(=O)c2ccc(Cl)cc2)N2CCCC32)cc1 (centres undefined)	Vif-A3F inh inconclusive, MCF10A rerep inconclusive, SW480 rereplic inconclusive, IL-1B inflam inh -66
CCN1/C(=C2\SC(=S)N(Cc3ccccc3)C2=O)Sc2ccccc21	Vif-A3F inh inconclusive
CCCCn1cnc2c(Sc3c([N+](=O)[O-])ncn3C)nc(N)nc21	MCF10A rerep inconclusive, IL-1B inflam inh -94.7
CCc1ccc(C2C(C(=O)O)c3ccccc3C(=O)N2C)cc1 (centres undefined)	none
CSC1=NC(=O)/C(=C\c2cccc3ccccc23)S1	MCF10A rerep 14.6µM
COc1ccc(CCn2c(NN=C(C)C)nc3c2c(=O)[nH]c(=O)n3C)cc1	none
COc1cc2c(cc1OC)C(C)N(C(=O)c1cc3c(s1)-c1c(C)cccc1OC3)CC2 (centres undefined)	MCF10A rerep 16µM, Giardia kill inconclusive
Cc1nn(-c2ccccc2)c2[nH]c(=O)c(CNCc3ccc4c(c3)OCO4)cc12	none
CC1(C(=O)Nc2ccc(Cl)cc2)Cc2c(-c3cccc(C(N)=O)c3)ccnc2O1 (centres undefined)	none (no result: Vif-A3F inh, MCF10A rerep, SW480 rereplic, Giardia kill)
OCC1(CCc2ccccc2)CCN(Cc2ccc(OC(F)F)cc2)CC1	none
O=C(Nc1ccncc1)c1c(Cl)cccc1Cl	SW480 rereplic inconclusive, IL-1B inflam inh -60.8, Giardia kill inconclusive
Cc1ccc(/C=C/c2nc3sc(C(=O)O)c(C)c3c(=O)[nH]2)cc1[N+](=O)[O-]	none
CCOc1ccccc1Nc1nc2ccc(C)cc2n2cnnc12	none
COc1ccc(Cl)cc1Nc1nc2ccc(C)cc2n2cnnc12	MCF10A rerep 8.2µM
O=[N+]([O-])c1ccc(N/N=C/C=C/c2ccco2)cc1	Vif-A3G inh inconclusive, Vif-A3F inh 11.2µM, MCF10A rerep inconclusive, SW480 rereplic inconclusive
OCCCNc1ncnc2sc(-c3ccccc3)cc12	SW480 rereplic inconclusive, IL-1B inflam inh -68
CC1(C)CC(=O)C(N=Nc2cc(C(F)(F)F)ccc2Cl)=C(O)C1	MCF10A rerep 0.517µM
O=C1CC(c2ccccc2)Cc2[nH]c(=O)c(C(=O)Nc3ccc(OC(F)(F)F)cc3)cc21 (centres undefined)	none (no result: MCF10A rerep, SW480 rereplic, IL-1B inflam inh, Giardia kill)
Cc1ccc(C)c(N2CCN(C(=O)c3cc4c(=O)oc5ccccc5c4s3)CC2)c1	none (no result: MCF10A rerep, SW480 rereplic, IL-1B inflam inh, Giardia kill)
CCOCCCn1c(SCC(=O)Nc2ccc(C)cc2)nc2ccccc2c1=O	none (no result: MCF10A rerep, SW480 rereplic, IL-1B inflam inh, Giardia kill)
C[C@]12CC[C@H](O)CC1=CCC1C2CC[C@@]2(C)C1CC[C@@H]2NC(=O)[C@@H](N)Cc1ccccc1 (some centres undefined)	MCF10A rerep inconclusive, SW480 rereplic inconclusive, IL-1B inflam inh -96.4
CCOc1ccc2oc(=O)cc(CN3CCN(C(=O)c4cccc(F)c4)CC3)c2c1	none (no result: MCF10A rerep, SW480 rereplic, IL-1B inflam inh, Giardia kill)
CCCC(=O)Nc1ccc(C(=O)N/N=C/c2ccc([N+](=O)[O-])o2)cc1	Vif-A3G inh inconclusive, MCF10A rerep 3.26µM, SW480 rereplic 16.4µM
COc1ccc2nc3cc(Cl)ccc3c(Nc3ccc(O)c(CN4CCN(C)CC4)c3)c2c1	Vif-A3F inh inconclusive, SW480 rereplic inconclusive, IL-1B inflam inh -114, Giardia kill inconclusive
CCOC(=O)C1CCCN(c2nc3c(S(=O)(=O)c4ccc(CC)cc4)nnn3c3ccsc23)C1 (centres undefined)	none (no result: MCF10A rerep, SW480 rereplic, IL-1B inflam inh, Giardia kill)
COc1ccc(CN(CC2CCCO2)C(=O)c2cc3sccc3n2C)c(OC)c1 (centres undefined)	SW480 rereplic inconclusive, IL-1B inflam inh -103.8
O=C(/C=C/c1ccccc1)CC(O)(c1ccccc1)C(F)(F)F (centres undefined)	Vif-A3G inh inconclusive, SW480 rereplic inconclusive, IL-1B inflam inh -99
CCOC(=O)c1sc(=S)n(-c2ccccc2Cl)c1SC	SW480 rereplic inconclusive, IL-1B inflam inh -67.4
CC(=O)C1=C(O)CCC1=NCCc1ccccc1	MCF10A rerep 21µM, SW480 rereplic inconclusive
O=C(NCc1ccc(F)cc1)c1cnc(N2CCCCC2)c2ccccc12	none (no result: MCF10A rerep, SW480 rereplic, IL-1B inflam inh, Giardia kill)
Cc1[nH]n(-c2ccccc2)c(=O)c1N=Nc1ccc2c(c1)OCCO2	none
Cc1cc(Br)cc(Cl)c1OCC(=O)NC(=O)NCc1ccccc1	MCF10A rerep 18µM
O=C(Nc1ccccc1Cl)c1ccc([N+](=O)[O-])o1	Vif-A3G inh inconclusive, MCF10A rerep 13µM, SW480 rereplic 7.3µM, IL-1B inflam inh -97, Giardia kill -83
Cc1ccc(CNC(=O)COCc2cc(-c3ccc4c(c3)OCO4)on2)cc1	none (no result: MCF10A rerep, SW480 rereplic, IL-1B inflam inh, Giardia kill)
O=C1CC(c2nnc(Cc3ccccc3Cl)o2)CN1c1ccccc1 (centres undefined)	none (no result: MCF10A rerep, SW480 rereplic, IL-1B inflam inh, Giardia kill)
CC(C)c1nc2sc3c(N4CCCCC4)ncnc3c2c2c1CCCC2	none (no result: MCF10A rerep, SW480 rereplic, IL-1B inflam inh, Giardia kill)
COc1cc(CNCCSc2nnnn2C)ccc1OCc1ccc(C)cc1	none (no result: MCF10A rerep, SW480 rereplic, IL-1B inflam inh, Giardia kill)
CC1(C)Oc2ccc3ccc(=O)oc3c2/C(=C/Nc2cccc(O)c2)C1=O	MCF10A rerep 12µM, SW480 rereplic inconclusive, IL-1B inflam inh -84
Cc1ccn2c(Nc3ccc4c(c3)OCO4)c(-c3ccccn3)nc2c1	IL-1B inflam inh -98
Cc1oc(C)c2c(=O)ccc3c(c12)OC(N)=C(C#N)C3c1ccc(F)cc1 (centres undefined)	Vif-A3F inh inconclusive
CC(NC(=O)c1ccccc1NC(=O)CN1CCc2ccccc2C1)c1ccccc1 (centres undefined)	MCF10A rerep 26µM, SW480 rereplic inconclusive
COc1ccc(Nc2nc(-c3ccccc3)nc3ccccc23)cc1	IL-1B inflam inh -95
Cc1nn2c(N3CCN(C)CC3)cc(C(C)(C)C)nc2c1-c1ccccc1	MCF10A rerep inconclusive, SW480 rereplic inconclusive, IL-1B inflam inh -86.9
O=S1(=O)C=C(SCc2cccc(Cl)c2)Nc2ccccc21	IL-1B inflam inh -51

Bioassay records: PubChem, National Center for Advancing Translational Sciences (NCATS)
